Pf apPOL inh = Pf-apPOL inhibitors, biochemical, fluorescence | Recombinant Pf-apPOL, molecular beacon fluorescence, 1.5 h | inhibition, % at 10 µM | actives 0.25% (n = 210,000) | AID 1794808, 2022
mHTT CaM bind = mutant huntingtin-calmodulin interaction inhibitors – biochemical, AlphaScreen, primary screen. inhibition, % at 15 µM. actives 3.6% (n = 190,000). P42858. AlphaScreen His-mHTT/GST-CaM binding, luminescence;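 also: 0% = both proteins with DMSO and 100% = one protein alone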
Active calls of the source: *; nt = no result shown. Most compounds without a hit are left out; they make up all but 3.5% or so of the library. Rule as the data show it: active = inhibition above about 50%; inactive = the rest.

SMILES	Pf apPOL inh	mHTT CaM bind
CN(C)c1cccc(C(=O)N2CCC(CCOCc3ccccc3F)CC2)c1	-2.7	56.6*
CCN(C(=O)c1ccccc1[N+](=O)[O-])c1ccccc1C	-4.3	-0.3
COc1ccc(Br)cc1/C=C1/N=C(c2ccc(C)cc2)OC1=O	-4.6	-3.0
O=C(Cn1nc(N2CCSCC2)c2ccccc2c1=O)Nc1cccc(Cl)c1	-1.8	-6.1
COc1ccc(-c2n[nH]c3c2C(c2ccc(OC)cc2)N(c2ccccc2)C3=O)cc1 (stereo unspecified)	-2.5	43.0
O=C(Nc1nnc(-c2cccc([N+](=O)[O-])c2)s1)Nc1ccccc1F	0.3	-1.5
Cc1ccc2cccc(SCc3nc(N)nc(Nc4ccccc4)n3)c2n1	-11.9	61.4*
COC(=O)C(=O)N1CCc2cc(OC)c(OC)cc2C1c1cccc(Cl)c1 (stereo unspecified)	-1.9	12.9
O=C(Oc1ccc(-c2csnn2)cc1)c1ccc([N+](=O)[O-])o1	-1.8	nt
O=C(c1cc2ccccc2[nH]1)N1CCCN(c2cc(-c3ccc4c(c3)OCO4)[nH]n2)CC1	-7.1	56.1*
O=C1CS/C(=C(\C(Cl)=C(Cl)Cl)[N+](=O)[O-])N1c1ccc(F)cc1	3.5	36.0
CCCC(=O)c1cc2c(cc1[N+](=O)[O-])OCCO2	-4.9	1.1
CN(C)c1ccc(/C=C/c2cc[n+](C)c3ccccc23)cc1	3.3	80.0*
CN(C)C=NC(=O)C(C#N)=CN(C)C	-13.9	nt
COC1CCCc2oc(-c3ccsc3)c(C#CCO)c21 (stereo unspecified)	8.4	52.2*
COc1cc(SC)ccc1C(=O)Nc1ccc([N+](=O)[O-])cc1C	-1.6	1.4
Cc1ccccc1COc1ccccc1C1CC(=O)Nc2n[nH]c(C)c21 (stereo unspecified)	-2.1	2.7
CC(C)C(=O)NC(c1ccc(N(C)C)cc1)c1ccc2cccnc2c1O (stereo unspecified)	-0.7	100.0*
CCOc1ccc(/C=C2\N=C(c3cc([N+](=O)[O-])cc([N+](=O)[O-])c3)OC2=O)cc1	0.1	56.0*
Cc1nc(-c2ccncc2)nc2c1CCC(=O)N2Cc1cccs1	-3.3	6.0
CCOc1ccccc1C1C(C#N)=C(N)Oc2c1oc(CO)cc2=O (stereo unspecified)	-2.0	-1.8
COc1cc2c(-c3cc4cccc(OC)c4o3)cc(=O)oc2cc1C	1.5	-7.1
CCCn1ccc2sc(C)c(C(=O)N3CCCC3)c2c1=O	2.9	6.0
COc1ccc2c(c1)=CC(=Cc1[nH]c(SC(C)=O)nc1O)C(=O)N=2	-3.9	100.0*
COc1ccc(NC(=O)N2CCCC2c2ccccc2Cl)c(OC)c1 (stereo unspecified)	-5.4	2.2
SMILES	Pf apPOL inh	mHTT CaM bind
O=[N+]([O-])c1ccc(N2CCCC2)cc1N1CCN(Cc2ccccc2)CC1	-4.1	52.6*
CN(C)c1ccc(Cc2ccc(N(C)C)cc2)cc1	-10.4	nt
CC(C)CC1C(=O)N(Cc2cn(Cc3ccco3)nn2)CCS(=O)(=O)N1Cc1ccc(-c2cccc(N(C)C)c2)cc1 (stereo unspecified)	-4.3	67.7*
COc1ccc(Cl)cc1C(=O)N1CCC(c2nc(C(=O)N(C)C)c(C)o2)CC1	-5.6	14.1
Cc1ccc(C(=O)CC(=O)c2ccccc2C)c(O)c1	4.0	37.3
c1cc2c(cc1CNc1ccc3cn[nH]c3c1)OCO2	-6.1	63.7*
Cc1nc2c(C(=O)NCc3ccco3)cnn2c(C)c1Cc1cccc(Cl)c1	-4.8	31.0
Cc1ccc(NC(=O)CN2CCC3(CC2)N=C(c2cccc(F)c2)C(=O)N3)cc1	5.0	33.9
CCN(c1cccc(C)c1)S(=O)(=O)c1ccc2c(c1)CC(C)N2C(C)=O (stereo unspecified)	2.1	7.0
CC(=O)N1CCc2sc(S(=O)(=O)Nc3ccc(C)cc3C)cc2C1	-3.0	4.6
COc1ccc(C2=NN(CCc3ccccn3)C(=O)C2)cc1	-0.1	86.8*
O=C(O)CC(C(=O)O)c1ccco1 (stereo unspecified)	nt	-3.1
O=C(COc1ccc(F)cc1)N1CCC(CCOc2ccccc2)CC1	-2.8	69.5*
COCC1CCN(C(=O)c2cn3ccnc(-c4ccc(C)cc4)c3n2)CC1	-1.5	4.5
COc1ccc(C)cc1NC(=O)CSc1nnc(C(F)(F)F)n1C	-5.3	nt
COc1ccc(C2=NN(CC(=O)NCc3ccccn3)C(=O)CC2)cc1	-17.3	25.0
Cc1ccc(Nc2cc(C)nc3ccnn23)cc1	1.1	-4.7
Cc1cc(Cl)cc2sc(N(CCCn3ccnc3)C(=O)c3cccs3)nc12	-6.8	81.7*
O=C(CC1Sc2ccccc2NC1=O)Nc1ccc(C(F)(F)F)cc1 (stereo unspecified)	-7.4	7.0
CS(=O)(=O)c1cccc(C(=O)Nc2nnc(-c3ccno3)o2)c1	44.9	94.7*
NS(=O)(=O)c1ccc2[nH]c3c(c2c1)CCCC3	-10.0	3.4
O=C(Nc1ccc2c(c1)OCO2)N1CCC2(CC1)Nc1cc(F)ccc1-n1cccc12	-2.8	68.2*
COc1cc(C(C[N+](=O)[O-])c2c(C)[nH]c3ccccc23)ccc1O (stereo unspecified)	1.4	61.0*
Cc1ccc(CC(=O)N2CCc3c(c(C(=O)NCc4ccc(Cl)cc4)nn3C)C2)cc1	-6.0	78.5*
Nc1ncnc(NC2CCCCCC2)c1[N+](=O)[O-]	-1.1	-2.9
SMILES	Pf apPOL inh	mHTT CaM bind
Cc1ccc(CN2CCN(C3CCN(C(=O)Nc4ccccc4Cl)CC3)C2=O)cc1	-4.8	16.1
COc1ccc(CC(=O)N2CCN=C2SCc2ccccc2C)cc1	-4.8	-26.0
CCOC(=O)Cc1ccc(NC(=O)N2CCC3(CC2)Nc2ccccc2-n2cccc23)cc1	3.7	75.6*
O=C(c1ccoc1)N1CCC(Cc2nnc(-c3ccccc3)o2)CC1	0.8	5.6
COc1ccc(CNC(=O)c2cnn3c(C)c(Cc4cccc(Br)c4)c(C)nc23)cc1	-7.0	9.0
Cc1ccc(C(=O)/C=C/C=C/C=C/N(C)C)o1	-3.8	73.8*
CCOc1cccc2cc(C(C)=O)c(=O)oc12	-1.6	4.6
Cc1cc(C)cc(C(=O)Nc2c3c(nn2-c2ccccc2C)CSC3)c1	-4.0	22.0
CC(=O)N1N=C(c2ccccc2NS(C)(=O)=O)CC1c1ccc2ncccc2c1 (stereo unspecified)	-5.5	0.1
COc1ccc(CC2CCCNC2)cc1 (stereo unspecified)	7.2	0.9
Cn1nc(C(=O)NCc2ccccc2)c2c1CCN(C(=O)CC1CCCC1)C2	-2.8	70.6*
COc1ccc(N2C(=O)CSC23CCCCC3)cc1	-9.3	-4.0
CCOc1ccc(N(CC(N)=O)S(=O)(=O)c2ccc(OC)c(OC)c2)cc1	2.2	-2.5
Oc1ccc(-c2[nH]ncc2Oc2ccc(-c3ccccc3)cc2)c(O)c1	0.4	50.9*
